# Assay results as given in PubChem BioAssay AID488841 (Sanford-Burnham Center for Chemical Genomics, 2010).
# Out of some 1,400 compounds screened, about 380 (27%) were called active. Some of the results follow. Values without a mark were called inactive.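 Rule for the calls: active = mean inhibition above 50% across duplicate retests at 10 µM; inactive = the rest.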
# Experiment: yeast NALP1 reporter signal suppression – S. cerevisiae, luminescence, single concentration, NALP1 inhibitor project, confirmation (AID 488841);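 note: plate controls were DMSO in galactose medium for no effect and cells in plain SD medium for full effect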
# Settings: S. cerevisiae NALP1/ASC/Caspase-1 reporter, beta-gal luminescence; at 10 µM; active compounds read high
row,SMILES,inhibition
1,CC(Cc1ccccc1)NC(=O)/C=C/c1ccc(Cl)cc1 (centres undefined),50% (active)
2,Clc1ccc2nc3c(c(-c4ccccc4)c2c1)CNCC3,46%
3,CC(C)CCn1c(=O)c(C(=O)NCc2ccco2)c(O)c2ccccc21,35%
4,CN1CCN(c2ccc(N)c(N3CCN(C)CC3)c2)CC1,33.6%
5,O=C(c1cc2c(s1)-c1ccccc1OC2)N1CCC2(CC1)OCCO2,35.5%
6,Cc1ccc(-c2nc(N3CCOCC3)s[n+]2-c2ccccc2)cc1,40.2%
7,CCOCCN1CCN(c2nnc3n2-c2ccc(Cl)cc2C(c2ccccc2Cl)=NC3)CC1,32.9%
8,O=C(c1ccccc1)C(CN1CCCC1)c1ccccc1 (centres undefined),27.6%
9,Nc1cc(Cl)c2nonc2c1[N+](=O)[O-],62.5% (active)
10,Nc1c2c(nc3sc4c(c13)CCCCC4)CCCC2,84.5% (active)
11,Cc1ccc(/C=C2\C(=O)NC(=O)N(CC3CCCO3)C2=O)s1 (centres undefined),36.6%
12,COc1cc(/C=C(/C)[N+](=O)[O-])ccc1OCc1ccccc1Cl,73.4% (active)
13,Nc1c2c(nc3sc4c(c13)CCCC4)CCCCC2,40.5%
14,Cc1cccc(N2C(=O)NC(=O)/C(=C/c3ccc([N+](=O)[O-])o3)C2=O)c1,31.1%
15,N#CCCn1cc(C(=O)NCc2ccccc2)c(-c2ccccc2)n1,37.1%
16,Cc1ccc(S(=O)(=O)NC(CC(=O)N2CCC3(CC2)OCCO3)c2ccco2)cc1 (centres undefined),37.2%
17,Cc1ccc(Cn2cc(C=O)c(-c3ccc(C)cc3)n2)cc1,59.5% (active)
18,c1ccc2sc(NC3=NCCN3)nc2c1,99.8% (active)
19,CC(C)NS(=O)(=O)c1ccc(OCC(=O)N2CCN(C)CC2)cc1,4.2%
20,CC(Cc1ccccc1Sc1ccccc1)N(C)C (centres undefined),34.8%

row,SMILES,inhibition
1,Fc1ccc(C(OCCN2CCCC2)c2ccc(Br)cc2)cc1 (centres undefined),49.5%
2,CN1C2CCC1/C(=C/c1ccccn1)C(=O)/C2=C\c1ccccn1,98% (active)
3,Nc1ccc(C2(c3ccc(N)cc3)CN3CCC2CC3)cc1,25.7%
4,CN1/C(=C\C=C\C2=[N+](C)c3ccc4ccccc4c3C2(C)C)C(C)(C)c2ccccc21,100% (active)
5,COCCNCCOc1ccc(C(C)(C)c2ccccc2)cc1,50.5% (active)
6,COc1cc2c(cc1OC)CN(c1ccc([N+](=O)[O-])c(C(F)(F)F)c1)CC2,45.4%
7,CSc1ncc(Cl)c(C(=O)O)n1 (tested in a mixture with another compound),21.1%
8,CN[C@H]1C[C@H]2O[C@@](C)([C@H]1OC)n1c3ccccc3c3c4c(c5c6ccccc6n2c5c31)C(=O)NC4,99.7% (active)
9,Cc1cc2ccccn2c1C(C[N+](=O)[O-])c1c(F)cccc1Cl (centres undefined),71% (active)
10,CC1CCCC(C)N1/N=C/c1c[nH]c2ccc(Br)cc12 (centres undefined),19.6%
11,CCCCCn1c(=O)c(C(=O)Nc2nc3ccccc3[nH]2)c(O)c2ccccc21,23.1%
12,C[C@H]1C[C@@H](C)C(=O)[C@@H]([C@H](O)CC2CC(=O)NC(=O)C2)C1,99.8% (active)
13,CCCCN(Cc1ccccc1)C1CCN(CCc2ccccc2)CC1,55.1% (active)
14,CC1(C)C[C@H]2C=C(C=O)[C@]3(C=O)C[C@]3(C)[C@H]2C1,32.4%
15,CCOc1cc(CNCCc2c[nH]c3ccccc23)cc(Cl)c1OCC,48%
16,O=C1/C(=C/c2cc3c(cc2Cl)OCO3)N2CCC1CC2,47.5%
17,O=C1/C(=C/c2cccc([N+](=O)[O-])c2)N2CCC1CC2,46.3%
18,CNC(=O)Oc1ccc2ncccc2c1,35.5%
19,Cc1ccc(C)c(NC(=S)NCCc2cnc[nH]2)c1,23.7%
